Results taken from PubChem BioAssay.
For part of these data: Results with a measured potency or affinity are listed apart. Activity calls are given as the source filed them.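 Rule for the calls, unless noted: active = fitted half-maximal concentration within the tested dose range, moderate curve steepness, a statistically real signal drop, and little compound fluorescence or tag-binding interference; inactive = the rest.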

What was measured:
[1] = target: Cell division control protein 42 homolog (Homo sapiens) (UniProt P60953); assay: inhibition of fluorescent GTP binding to constitutively active Cdc42 – biochemical, multiplex bead flow cytometry, Bodipy-FL-GTP, dose response (AID 1333)
Chain of Cell division control protein 42 homolog (Homo sapiens) (P60953 whole entry, looked up): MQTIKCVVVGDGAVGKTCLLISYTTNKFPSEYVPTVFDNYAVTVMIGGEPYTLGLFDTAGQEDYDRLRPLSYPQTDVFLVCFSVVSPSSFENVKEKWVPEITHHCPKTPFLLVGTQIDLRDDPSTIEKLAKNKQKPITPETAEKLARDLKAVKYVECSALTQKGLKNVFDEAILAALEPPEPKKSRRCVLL

[2] = target: Cell division control protein 42 homolog (Homo sapiens) (UniProt P60953); assay: inhibition of fluorescent GTP binding to wildtype Cdc42 – biochemical, multiplex bead flow cytometry, Bodipy-FL-GTP, dose response (AID 1334;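 active = fitted half-maximal concentration within the tested range, moderate curve steepness, significant signal drop, and little compound fluorescence or bead-linkage interference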); settings: bead-based flow cytometry, Bodipy-FL-GTP binding to GST-Cdc42; at 100 µM (top of the series) unless noted
[3] = target: GTPase HRas (Homo sapiens) (UniProt P01112); assay: Ras wt fluorescent GTP loading blockade – biochemical, wildtype, multiplex bead flow cytometry, dose response (AID 1335;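 active = fitted half-maximal concentration within 10 nM to 100 µM, steepness 0.5 to 2, significant signal drop, low assay interference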); settings: bead-based flow cytometry, Bodipy-GTP binding to GST-Ras; at 100 µM (top of the series) unless noted
Chain of GTPase HRas (Homo sapiens) (P01112 whole entry, looked up): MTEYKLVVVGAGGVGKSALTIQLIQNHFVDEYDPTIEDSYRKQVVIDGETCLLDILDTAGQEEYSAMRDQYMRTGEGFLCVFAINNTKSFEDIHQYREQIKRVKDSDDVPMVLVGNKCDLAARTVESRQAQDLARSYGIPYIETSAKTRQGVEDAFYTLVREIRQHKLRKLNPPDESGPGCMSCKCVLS

[4] = tested on: Ras-related protein Rab-7a (dog), GTP binding; assay: blockers of fluorescent GTP binding to Rab7 – biochemical, wildtype, multiplex bead flow cytometry, dose response (AID 1336; call rule not given here)
[5] = target: Ras-related C3 botulinum toxin substrate 1 (Homo sapiens) (UniProt P63000); assay: inhibition of wildtype Rac1 nucleotide loading – biochemical, multiplex bead flow cytometry, dose response (AID 1340;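 active = dose curve with midpoint inside tested range, moderate steepness, plateau gap beyond fit error, low compound glow and bead-link interference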); settings: GST-Rac1 beads, Bodipy-FL-GTP binding; at 100 µM (top of the series) unless noted
[6] = target: GTPase HRas (Homo sapiens) (UniProt P01112); assay: blockade of GTP loading onto mutant Ras – biochemical, activated mutant, multiplex bead flow cytometry, dose response (AID 1341;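 active = dose-response curve with midpoint inside the tested range, moderate steepness, significant amplitude and little compound fluorescence or bead-attachment interference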;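 note: GST-tagged constitutively activated Ras mutant immobilized on beads and multiplexed with other GTPases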)

SMILES | outcome [1] | fluorescence, percent of control (lower = inhibition) [2] | GTP binding, percent of control [3] | outcome [4] | GTP binding signal, raw median fluorescence (lower = inhibition) (MCF (arbitrary fluorescence units)) [5] | outcome [6]
Cn1c(=O)c2c(nc(N3CCc4ccccc4C3)n2C)n(C)c1=O | inactive | 36.7% | 76.9% | inactive | 193 | inactive
S=c1[nH]nc(-c2ccco2)n1-c1ccccc1Cl | inactive | 26.1% | 60.5% | inactive | 231 | inactive
Nc1c(S(=O)(=O)c2cccs2)c2nc3ccccc3nc2n1/N=C/c1cccc(O)c1 | inactive | 30.6% | 77.3% | inactive | 101 | inactive
CCOc1ccc2ccccc2c1/C=N/n1cncn1 | inactive | 86.7% | 156% | inactive | 179 | inactive
Cc1cc(Cl)ccc1OCC(=O)OCC(=O)Nc1ccc(F)c([N+](=O)[O-])c1 | inactive | 53% | 70.9% | inactive | 0 | inactive
CS(=O)(=O)c1ccc(C(=O)OCc2nnc(-c3ccccc3)o2)cc1[N+](=O)[O-] | inactive | 22.4% | 81.7% | inactive | 259 | inactive
COc1cccc(CNCc2sc(C(=O)O)cc2C)c1OC | inactive | 61.7% | 80.7% | inactive | 35 | inactive
Cc1ccc(C)c(OCCSc2nc3ccccc3n2CC(=O)O)c1 | inactive | 59.6% | 88.1% | inactive | 29.2 | inactive
Cc1nc2ncccn2c1-c1csc(Nc2ccc(O)cc2)n1 | inactive | 20.9% | 46.8% | inactive | 106 | inactive
Cc1nn2c(-c3cccc(NC(=O)c4ccco4)c3)nnc2c2ccccc12 | inactive | 37.4% | 51% [at 33.3 µM] | inactive | 136 | inactive
COc1cccc2c1c(C(=O)O)cn2CCOc1ccccc1C | inactive | 58.5% | 212% | inactive | 55.1 | inactive
CCOc1cccc(Nc2cc3n(c(=O)n2)CCc2cc(OC)c(OC)cc2-3)c1 | inactive | 32% | 71.9% | inactive | 186 | inactive
COc1ccc(-c2noc(CCC(=O)N3CCN(c4cc(C)ccc4C)CC3)n2)cc1 | inactive | 25.4% | 76% | inactive | 195 | inactive
COc1ccc(-c2c(C)[nH]n3c(=O)c(Cc4ccccc4)c(C)nc23)cc1 | inactive | 33.9% | 79% | inactive | 217 | inactive
O=S1(=O)N=C(N=Nc2c(O)[nH]c3ccccc23)c2ccccc21 | inactive | 27.7% | 62.5% | inactive | 129 | inactive
O=C(O)C1=C[C@H](c2ccc(Br)cc2)C[C@H](OCc2ccc(CO)cc2)O1 | inactive | 30.3% | 82.5% | inactive | 230 | inactive
COc1ccc(OCc2ccccc2Br)c(C(=O)O)c1 | inactive | 53% | 217% | inactive | 49.3 | inactive
O=C(O)C1CSC(CCc2ccccc2)N1 (stereo not given) | inactive | 98.5% | 125% | inactive | 87.7 | inactive
Cc1nc2ccc(NC(=O)COc3ccccc3)cc2s1 | inactive | 37.6% | 89.8% | inactive | 271 | inactive
COc1cc(/C=N/Nc2nn3cnnc3c3ccccc23)ccc1O | inactive | 50.3% | 122% | inactive | 90.4 | inactive

SMILES | outcome [1] | fluorescence, percent of control (lower = inhibition) [2] | GTP binding, percent of control [3] | outcome [4] | GTP binding signal, raw median fluorescence (lower = inhibition) (MCF (arbitrary fluorescence units)) [5] | outcome [6]
CC(C)(C)NC(=O)c1ccc2nsnc2c1 | inactive | 52.7% | 66.2% | inactive | 213 | inactive
O=C(O)c1ccccc1NCc1ccc2c(c1)OCO2 | inactive | 69.6% | 89.5% | inactive | 54 | inactive
COc1ccc(C(=O)O)c(OCc2c(C)cccc2C)c1 | inactive | 59% | 208% | inactive | 55.5 | inactive
COc1cccc(C2CC(c3ccccc3)=NN2S(=O)(=O)c2ccc(C)cc2)c1OC (stereo not given) | inactive | 93.3% | 141% | inactive | 311 | inactive
CCCCCOC(=O)c1ccccc1C(=O)O | inactive | 134% | 220% | inactive | 275 | inactive
CCC/C(O)=C1\C(=O)CC(C)(C)CC1=Nc1ccccc1OC | inactive | 41.5% | 88.8% | inactive | 276 | inactive
CCOc1ccc(-n2nc3c(=S)[nH]nc(C)c3c2C)cc1 | inactive | 53.6% | 66.6% | inactive | 0 | inactive
COc1ccc(-n2c(NC(=O)c3ccc(Br)o3)c(C#N)c3nc4ccccc4nc32)cc1 | inactive | 24.6% | 72.7% | inactive | 169 | inactive
Cc1cc2ncn(CCC(=O)NC(C)(C)C)c2cc1C | inactive | 40% | 88.1% | inactive | 320 | inactive
COc1ccccc1OCCn1cc(C(=O)O)c2c(Cl)cccc21 | inactive | 48.6% | 191% | inactive | 52 | inactive
Cc1c(Cl)c([N+](=O)[O-])nn1Cc1ccc(C(=O)N/N=C\c2ccccn2)o1 | inactive | 38.5% | 53% | inactive | 95.4 | inactive
COc1ccc(S(=O)(=O)N2CCN(CC(=O)Nc3cc(C(F)(F)F)ccc3Cl)CC2)cc1 | inactive | 84.2% | 153% | inactive | 182 | inactive
Cc1cc(C(F)F)n2nc(C(=O)Nc3ccc(S(=O)(=O)NC45CC6CC(CC(C6)C4)C5)cc3)nc2n1 | inactive | 35% | 82.9% | inactive | 254 | inactive
CC(C)[C@H](NC(=O)c1ccccc1)C(=O)OCC(=O)NCCc1ccc(F)cc1 | inactive | 50.5% | 66.5% | inactive | 209 | inactive
Cc1cc(OCc2ccc(C(=O)O)o2)ccc1Cl | inactive | 57.7% | 85.2% | inactive | 31.8 | inactive
Cc1nn(CCc2nn[nH]n2)c2nc(-c3ccc(C4CCCCC4)cc3)cc(C(F)(F)F)c12 | inactive | 22.1% | 79.4% | inactive | 249 | inactive
O=C(Cc1csc(Nc2nc(=S)[nH]c3ccccc23)n1)NCCCN1CCN(c2cccc(Cl)c2)CC1 | inactive | 34.3% | 75.8% | inactive | 192 | inactive
Cc1nnc2ccc(-c3cccc(NC(=O)c4ccco4)c3)nn12 | inactive | 28.7% | 59.2% | inactive | 131 | inactive
O=[N+]([O-])c1ccc(/C=C/C2=NN(c3ccccc3)C(c3ccco3)C2)cc1 (stereo not given) | inactive | 135% | 132% | inactive | 258 | inactive
COc1ccc(CNCc2ccc(C(=O)O)s2)cc1 | inactive | 64.9% | 89.4% | inactive | 33.5 | inactive

SMILES | outcome [1] | fluorescence, percent of control (lower = inhibition) [2] | GTP binding, percent of control [3] | outcome [4] | GTP binding signal, raw median fluorescence (lower = inhibition) (MCF (arbitrary fluorescence units)) [5] | outcome [6]
Cc1ccc(CSc2nnc(-c3ccccc3N)c(=O)[nH]2)cc1 | inactive | 34.1% | 80.1% | inactive | 259 | inactive
O=C(O)CC/C(=C\c1ccccc1[N+](=O)[O-])c1nc2ccccc2s1 | inactive | 30.2% | 81.6% | inactive | 248 | inactive
O=C(O)c1ccc(CSCc2cccc(Cl)c2)o1 | inactive | 57.3% | 81.4% | inactive | 30.1 | inactive
Cc1ccc(Cc2cnc(NC(=O)/C(C#N)=C/c3ccc(-c4ccc([N+](=O)[O-])cc4)o3)s2)cc1 | inactive | 28.5% | 75.1% | inactive | 223 | inactive
O=c1[nH]c2sc3c(c2c2nncn12)CCCC3 | inactive | 23.4% | 59.2% | inactive | 103 | inactive
CCOc1ccc2nc(NC(=O)CSc3nc(-c4ccccc4)c(C#N)c(=O)[nH]3)sc2c1 | inactive | 25.1% | 70% | inactive | 240 | inactive
CCCCCn1nc(C(=O)OCC(=O)c2c(N)n(C)c(=O)n(C)c2=O)c2ccccc2c1=O | inactive | 34% | 79.6% | inactive | 232 | inactive
Cc1ccccc1NC(=O)C1CCCN1S(=O)(=O)c1cccc2cccnc12 (stereo not given) | inactive | 39.1% | 84.8% | inactive | 322 | inactive
Cc1nn2c(N)csc2nc1=O | inactive | 56.9% | 67.8% | inactive | 94.3 | inactive
Cc1ccc(COc2ccsc2C(=O)O)cc1 | inactive | 99.7% | 115% | inactive | 82.4 | inactive
CC(=O)OC(C(=O)NC1CCCCC1)c1ccc(Cl)c(Cl)c1 (stereo not given) | inactive | 39.6% | 88.7% | inactive | 310 | inactive
CN(C)c1ccc(/C=C2\SC(=S)N(Nc3ncc(C(F)(F)F)cc3Cl)C2=O)cc1 | inactive | 139% | 236% | inactive | 230 | inactive
COc1ccccc1C(=O)Nc1nc(-c2ccc3c(c2)OCCO3)cs1 | inactive | 28.6% | 77% | inactive | 216 | inactive
Cn1nnc(NC(=S)NC(=O)c2ccc(-c3ccc(Br)cc3)o2)n1 | inactive | 30.7% | 75.4% | inactive | 132 | inactive
CC(=O)Nc1ccc(N=Cc2c(O)c(C(=O)Nc3ccccc3)cc3ccccc23)cc1 | inactive | 85.4% | 123% | inactive | 341 | inactive
O=C(O)c1cn(CCOc2ccc(Cl)cc2)c2ccccc12 | inactive | 59.9% | 83.2% | inactive | 36.5 | inactive
Cc1ccccc1COc1c(C)cccc1C(=O)O | inactive | 59.9% | 209% | inactive | 56.3 | inactive
N#CC(C#N)=C1C=CC=CN1/C(=C\c1ccccc1Cl)C(=O)c1ccccc1 | inactive | 26.2% | 76.3% | inactive | 226 | inactive
Cc1ccc2cc3cc(C(=O)N4CCN(Cc5ccccc5)CC4)sc3nc2c1 | inactive | 87.8% | 156% | inactive | 188 | inactive
COc1cc2ccccc2cc1C(=O)NC(=S)Nc1cccc(C(=O)O)c1 | inactive | 33.8% | 83.3% | inactive | 174 | inactive
